# TDP1 cell CPT: DT40-hTDP1 cell growth loss with CPT | chicken DT40 Tdp1-/-;hTDP1 cells + 20 nM CPT, ATP luminescence, 48 h | Potency, µM (highest dose often 46.2 µM), for inactives: at the highest dose activity change, negative = growth inhibition, usual class: inhibitors | actives 12% (n = 420,000); note: potency is the fitted concentration of half-maximal effect; nearly all actives have a fitted effect of over 55% in size
#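 Chicken DT40 Tdp1-/- cells stably complemented with human TDP1 were seeded at 400 cells/well in medium containing 20 nM camptothecin, exposed to pin-transferred compounds, and grown at 37 °C for at least 48 hr. Viability was read as ATP luminescence.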
# HT1080-NT tox: kills 2HG-producing HT-1080-NT fibrosarcoma cells. AID 686970. actives 1.6% (n = 360,000). Potency, µM (doses to about 46.1 µM), for inactives: at the highest dose activity, negative = less viability, actives largely listed as cytotoxic. HT-1080-NT fibrosarcoma viability, CellTiter-Glo ATP luminescence, 48 h;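 note: NT is the 2HG producing partner of a matched IDH1 knockdown line; potency is the fitted concentration of half-maximal effect; 0% = DMSO-treated cells and -100% = media-only wells without cells; nearly all actives have a fitted effect of over 55% in size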
#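 Read-out is CellTiter-Glo luminescence after 10 minutes at room temperature, following 48 hours' compound treatment of HT-1080-NT cells (750 cells/well, RPMI, 5% FBS, 37 degrees C).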
# TDP1 cell noCPT: qHTS for Inhibitors of human tyrosyl-DNA phosphodiesterase 1 (TDP1): qHTS in cells in absence of CPT; Potency, µM (top dose mostly 46.2 µM), inactives show at the highest dose activity change, negative = growth inhibition, actives largely listed as inhibitors; DT40 Tdp1-/- hTDP1 cells, no CPT, ATP luminescence, 48 h; actives 15% (n = 420,000); note: potency is the fitted concentration of half-maximal effect; nearly all actives have a fitted effect of over 55% in size
#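 A cellular qHTS used chicken DT40 cells lacking endogenous Tdp1 but carrying stably transfected human TDP1. Compounds were applied without camptothecin, and cell growth kinetics were judged by ATP-dependent luminescence after ≥48 hr.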
# IL1B secr inh: inflammasome signaling inhibition, IL-1 beta readout. THP-1 LPS/ATP IL-1B secretion, AlphaLISA, 16 h; active compounds read low. activity change, % at 57.5 µM. actives 4.7% (n = 360,000). AID 743279; in the data active = activity change below about -50%; inconclusive = mostly about -30% to -49%
#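 THP-1 cells pretreated 1 hr with compounds (up to 57.5 uM final), then stimulated with LPS (250 ng/mL final) plus ATP (1.25 mM final); secreted IL-1B measured by AlphaLISA after 16 hr, decreased signal indicating inhibition.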
# HT1080 IDH1KD tx: kills HT-1080 cells with IDH1 knockdown. actives 2% (n = 360,000). HT-1080 IDH1 knockdown viability, ATP luminescence, 48 h. Potency, µM (highest dose often 46.1 µM), for the others: at the top dose activity, negative = toxicity, actives largely listed as cytotoxic;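 note: potency is the fitted concentration of half-maximal effect; 0% = DMSO wells and -100% = cell-free medium wells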
#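 In this qHTS, HT-1080 cells depleted of IDH1 are exposed for 48 h at 37 °C to compound titrations. Toxicity is scored from CellTiter-Glo luminescence, with DMSO as full viability and medium alone as none.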
# ELG1 repair inh: blocks ELG1-dependent DNA repair in HEK293T cells | HEK293T ELG1-luciferase reporter, luminescence, 16 h; DNA damage induced by 5-fluorouridine | Potency, µM (titrated, usually from 46.1 µM), for the others: at the highest dose activity change, negative = inhibition, actives largely listed as inhibitors | actives 2.3% (n = 330,000) | AID 504467; note: potency is the fitted concentration of half-maximal effect; nearly all actives have a fitted effect of over 55% in size
#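 Step one: seed 2,000 cells per well. Step two: pin-transfer compound or DMSO alongside 5-fluorouridine. Step three: incubate 16 hr, 37 °C, 5% CO2. Step four: add ONE-Glo, wait 30 min, read luminescence.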
# * hit, by the source's call; ? = inconclusive; . = not tested or not shown; ! = not confirmed by another sample; [ ] = dose if it differs, or a comment. A selection: hits, their analogues and other compounds. The true share with any hit is near 19%. Unless noted, calls come from the whole dose curve; as a rule, active = well fitted curve in the direction sought with a large enough effect; inconclusive = small, poorly fitted or top-dose-only effect, or another doubt; inactive = no such curve, though single readings can be large; an effect the other way counts as inactive or inconclusive. Unless noted, % is set by controls: 0 for no effect and ±100 for the full control effect.
SMILES,TDP1 cell CPT,HT1080-NT tox,TDP1 cell noCPT,IL1B secr inh,HT1080 IDH1KD tx,ELG1 repair inh
CCOC(=O)c1nc2ccccc2c(=O)n1-c1ccc(C)cc1C,8.2µM*,0%,10µM*,-10,0%,-22%
CCCCc1nc2ccccc2c(=O)n1-c1ccccc1[N+](=O)[O-],?,7%,15µM*,-20,3%,-11%
COc1ccccc1CN1CCCC(C(=O)c2ccccc2OC)C1 (configuration not stated),8.2µM*,-15%,?,-11,-14%,-12%
COc1ccnc(N=CNOCc2ccc(C)cc2)c1C#N,-4%,20%,-17%,-3,14%,?
COC(=O)C1=C(c2ccc(F)cc2OCc2ccccc2)C[C@@H]2CC[C@H]1N2C(=O)NCc1ccc(C)cc1,?,-9%,?,-59*,-13%,?
CCCCCCCCCC(=O)O[C@H]1CC[C@H]2[C@@H]3CCC4=CC(=O)CC[C@@H]4[C@H]3CC[C@]12C,19%,.,0%,.,.,.
CCc1nc2ccccc2c(=O)n1-c1ccccc1[N+](=O)[O-],-21%,8%,?,-3,3%,22%
COc1ccc2cc1Oc1ccc(cc1)C[C@H]1c3cc(c(OC)cc3CCN1C)Oc1c(OC)c(OC)cc3c1[C@@H](C2)N(C)CC3,?,-19%,23µM*,?,-14%,-7%
Cc1ccc(Cn2cccc(C(=O)Nc3cc(C)on3)c2=O)cc1,-24%,.,-5%,.,.,.
COc1ccc2c3c1O[C@H]1C(=O)CC[C@H]4[C@@H](C2)N(C)CC[C@]314,21%,-5%,?,-89*,-3%,17%
Cc1ccccc1-c1nc(CN2C(=O)CN=C(c3ccccc3)c3ccccc32)c(C)o1,?,.,-78%,.,.,.
CC(C)c1c(C(=O)N(C)Cc2cccc3ncccc23)cnn1-c1nccc(-c2ccccc2F)n1,4.1µM*,.,8.2µM*,.,.,.
O=[N+]([O-])/N=C1\NCCN1Cc1ccc(Cl)nc1,8.4µM*!,.,6.7µM*,.,.,.
CCOC(=O)CCCc1cc[c]([Sb](=[O])([OH])[OH])cc1,-6%,.,-8%,.,.,.
O=C1C2CCN(CC2)C1Cc1ccc(OCCOc2ccccc2)cc1 (configuration not stated),29µM*,-7%,?,19,-16%,3%
CC(C)N1CCN(Cc2cccc([N+](=O)[O-])c2)CC1,22%,14%,-10%,16,11%,4%
Cc1ccc(CN2C(=O)c3ccccc3Sc3ccc(C(=O)N4CCC5(CC4)OCCO5)cc32)cc1,?,.,23µM*,.,.,.
CO[C@H]1C[C@H](O[C@H]2[C@H](C)O[C@@H](O[C@@H]3/C(C)=C/C[C@@H]4C[C@@H](C[C@]5(C=C[C@H](C)[C@@H](C6CCCCC6)O5)O4)OC(=O)[C@@H]4C=C(C)[C@@H](O)[C@H]5OC/C(=C\C=C\[C@@H]3C)[C@]54O)C[C@@H]2OC)O[C@@H](C)[C@@H]1O,2.7µM*,.,4.7µM*,.,.,.

# Screens (PubChem)
